GPT2 inh = Primary qHTS assay for inhibitors of Glutamate pyruvate transaminase 2 (GPT2). Potency, µM (titrated, usually from 57.7 µM), inactives show at the top dose activity change, negative = inhibition, actives largely listed as inhibitors. Recombinant GPT2, coupled pyruvate oxidase/HRP Amplex Red fluorescence. 100,000 tested, 0.25% active. AID 1671188, 2021; further: nearly all actives have a fitted effect of over 60% in size
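Fluorescence of coupled pyruvate oxidase/HRP/Amplex Red system (50uM Amplex, 30 min, dark) reports pyruvate formed by GPT2. Enzyme reaction: 10ng/uL GPT2, 2mM L-alanine, 250uM a-KG, 30 min room temperature, pH 7.5; 50uM AOA control.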
FLuc inh = Firefly luciferase inhibition profiling of diverse chemical library using quantitative high-throughput screening | purified P. pyralis luciferase, luminescence, biochemical | Potency, µM (doses to about 115 µM), actives largely listed as inhibitors | 76,000 tested, 2.5% active | Luciferin 4-monooxygenase (Photinus pyralis), P08659 | AID 1347043, 2019; further: nearly all actives have a fitted effect of over 65% in size
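Purified 10nM P. pyralis luciferase with 10uM D-luciferin and 10uM ATP in 50mM Tris acetate pH 7.5, 10mM Mg acetate, 0.01% Tween-20, 0.05% BSA. qHTS titration; luminescence read by CCD imager.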
NPR1 antag = Natriuretic polypeptide receptor (hNpr1) antagonism - Primary qHTS. Atrial natriuretic peptide receptor 1 (Homo sapiens), P16066. HEK293 hNpr1 GloSensor cGMP, ANP-stimulated luminescence. Potency, µM (series often up to 46.3 µM), inactives show at the highest dose activity change, negative = inhibition, hits mostly inhibitors. 76,000 tested, 1.6% active; calls by dose curve; further: nearly all actives have a fitted effect of over 60% in size
Target sequence (P16066 whole entry, looked up): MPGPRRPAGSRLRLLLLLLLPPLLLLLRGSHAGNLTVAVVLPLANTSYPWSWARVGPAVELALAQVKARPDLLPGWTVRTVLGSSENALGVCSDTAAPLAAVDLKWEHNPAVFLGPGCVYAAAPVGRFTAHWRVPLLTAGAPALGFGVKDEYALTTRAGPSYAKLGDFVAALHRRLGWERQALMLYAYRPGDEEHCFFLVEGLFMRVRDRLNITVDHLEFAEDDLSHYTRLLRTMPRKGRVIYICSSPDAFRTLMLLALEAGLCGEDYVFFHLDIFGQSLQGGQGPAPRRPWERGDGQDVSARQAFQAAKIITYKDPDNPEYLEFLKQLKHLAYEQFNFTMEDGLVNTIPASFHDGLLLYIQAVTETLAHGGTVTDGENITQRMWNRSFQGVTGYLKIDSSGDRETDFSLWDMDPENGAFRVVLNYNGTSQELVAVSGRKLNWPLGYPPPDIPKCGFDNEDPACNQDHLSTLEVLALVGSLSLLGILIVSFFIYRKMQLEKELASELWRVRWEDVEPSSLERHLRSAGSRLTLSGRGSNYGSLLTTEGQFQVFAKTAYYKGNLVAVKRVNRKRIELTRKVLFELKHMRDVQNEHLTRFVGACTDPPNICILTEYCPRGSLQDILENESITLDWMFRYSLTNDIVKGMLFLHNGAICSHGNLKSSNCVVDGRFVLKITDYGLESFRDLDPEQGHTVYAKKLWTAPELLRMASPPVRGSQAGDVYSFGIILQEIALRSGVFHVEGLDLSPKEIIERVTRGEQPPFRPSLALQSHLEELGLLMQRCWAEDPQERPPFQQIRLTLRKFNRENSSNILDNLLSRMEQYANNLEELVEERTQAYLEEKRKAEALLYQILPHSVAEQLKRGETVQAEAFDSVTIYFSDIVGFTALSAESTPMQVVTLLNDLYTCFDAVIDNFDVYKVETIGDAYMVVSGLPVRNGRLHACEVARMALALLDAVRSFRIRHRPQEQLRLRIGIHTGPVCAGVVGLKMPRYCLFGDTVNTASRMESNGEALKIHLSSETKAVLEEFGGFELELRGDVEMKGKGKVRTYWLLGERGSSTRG
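Compound pre-incubated 30 min at room temperature on GloSensor-loaded HEK293 cells stably carrying hNpr1 and the pGS-40F cGMP biosensor. Stimulation uses hNppA at 0.1 nM final; luminescence is taken at baseline and 20 min post-agonist.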
HEK cytotox = Cytotoxic Profiling in HEK 293 Cell Line of Diverse Libraries Using Quantitative High-Throughput Screening | HEK 293 viability, ATP luminescence (CellTiter-Glo), 48-72 h | Potency, µM (doses to about 115 µM), inactives show top-dose activity change, negative = cytotoxicity, actives largely listed as inhibitors | 94,000 tested, 6.6% active; further: nearly all actives have a fitted effect of over 60% in size
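HEK 293 cells at 250 cells/well were exposed to compounds by pintool transfer for 48 or 72 hr at 37 degree Celsius, 5% CO2. Viability was read as ATP-coupled luminescence with CellTiter-Glo after 10 min at room temperature.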
3T3 cytotox = Cytotoxic Profiling in NIH 3T3 Cell Line of Diverse Libraries Using Quantitative High-Throughput Screening; Potency, µM (top dose mostly 96.7 µM), for inactives: at the highest dose activity change, negative = cytotoxicity, usual class: inhibitors; NIH 3T3 viability, CellTiter-Glo ATP luminescence, 48-72 h; 94,000 tested, 4.3% active; further: nearly all actives have a fitted effect of over 55% in size
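ATP-dependent luminescence (CellTiter-Glo) served as the viability signal for NIH 3T3 cells treated with compound for 48 or 72 hr at 37 °C.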
* hit, by the source's call; i = inactive; ? = inconclusive; . = no result shown; ! = repeats disagree; [ ] = dose if it differs, or a comment. Most compounds without a hit are left out; they make up all but 10% or so of the library. Unless noted, the call rests on the fitted dose curve; in most records, active means well fitted curve in the direction sought with a large enough effect; inconclusive means small, poorly fitted or top-dose-only effect, or another doubt; inactive means no such curve, though single readings can be large; an effect the other way counts as inactive or inconclusive. On the % scale 0 is the no-effect control and ±100 the full control effect; potency means the concentration at half of the fitted maximal effect.

SMILES	GPT2 inh	FLuc inh	NPR1 antag	HEK cytotox	3T3 cytotox
COc1ccc(NC(=O)CN2C(=O)NC3(CCC(C(C)(C)C)CC3)C2=O)c(OC)c1 (centres undefined)	-23.0%	i	0.0%	35.5µM*	?
C#CCNC(=O)c1nc(-c2ccccc2)c2ccccn12	i	i	1.0%[70.6 µM]	?	?
O=C(NCCc1ccc(Cl)cc1)c1cn2cc(-c3ccccc3)sc2n1	i	.	.	3.5%	-3.1%
CCc1ccc(C(=O)N2CCC(Oc3ncccc3C(=O)N3CCCCC3)C2)cc1 (centres undefined)	-10.0%	i	2.4%	-8.4%	-38.9%
COc1ncc(-c2ccnc(-c3nnc(C)n3CCN3CCOCC3)c2)cn1	-4.7%[88.5 µM]	i	7.3%[70.6 µM]	-0.4%[172 µM]	?
COc1cc(-c2onc(C)c2C(=O)NCCCSC)cc(OC)c1OC	3.8%	i	-26.8%	i	5.0%
CC(O)CN1CC2(CCC1=O)CCN(C(=O)c1ccnn1C)CC2 (centres undefined)	-11.6%	i	14.2%	-17.6%	-11.0%
CN1C[C@@H](NC(=O)Nc2ccccc2)C[C@H]1c1nc(-c2ccc(F)cc2)no1	-3.4%[88.5 µM]	i	?	56.2µM*	?
CCc1nncn1C1CCN(S(=O)(=O)c2ccc(Cl)s2)CC1	-0.6%	.	.	?	-25.9%
Cc1ccc(Nc2ccnc(N3CCC(C(=O)NC4CC4)CC3)n2)cc1	i	.	.	?	35.5µM*
C#CCNC(=O)c1ccc2nnc(-c3cccc(OC(F)(F)F)c3)n2c1	i	.	.	?	?
COc1ccccc1-c1ccc(C(=O)N2CCC(NC(=O)Cc3ccc(F)cc3)CC2)cc1	-8.0%	.	.	?	44.7µM*!
COc1ccc(-c2nnc3ccc(N4CCC(c5ccccc5)CC4)nn23)nc1	-2.3%[88.5 µM]	i	4.8%[70.6 µM]	?	?
COCCNc1ncc(-c2ccc(NC(C)=O)cc2)c2c1OCC2	i	i	4.8%[70.6 µM]	?	?
CC(C)(Oc1nn(Cc2cccc(Cl)c2)c2ccccc12)C(=O)N1CCCC1	-18.8%[88.5 µM]	i	-16.3%[70.6 µM]	?	50.1µM*
O=C(NC1CCCCCC1)C1CCCN(c2ccnc3ccnn23)C1 (centres undefined)	i	.	.	79.4µM*	?
COc1ccccc1CN1CCc2ncc(C(=O)Nc3ccccc3)n2CC1	i	i	-0.6%[70.6 µM]	?	?
COc1ccc(NC(=O)C2CCN(c3cc(C(F)(F)F)ncn3)CC2)cc1	1.8%	i	?	-25.4%	-21.1%
COc1cccc(C(=O)N2CCC3(CC2)NC(=O)N(c2cccc(F)c2)N3)c1	?	i	6.5%	?	?
CC1=C(C(=O)OC(C)C)C(c2ccccc2Cl)CC(=O)N1Cc1cccc(F)c1 (centres undefined)	i	i	2.7%	31.6µM*	?
Cn1ccnc1CN1C[C@@H]2C[C@H]1C(=O)N(Cc1cccnc1)c1ccccc1O2	-0.3%[88.5 µM]	i	6.9%[70.6 µM]	i	i
CC(C)OC(=O)N(C)Cc1cccc(N2CCN(C(=O)c3c(Cl)cccc3Cl)CC2)c1F	.	.	.	35.5µM*	?
CC(C)c1nc2c(c(-c3ccc(O)cc3)n1)CN(Cc1ccc(F)cc1)CC2	2.5%	i	2.2%	89.1µM*	?
COc1cc(C)c(-c2nc(CN3CCOC(CCN)C3)c(C)o2)cc1C (centres undefined)	-7.3%	i	1.4%	44.7µM*	?
O=C(Nc1cccnc1)c1nc2c(o1)CCN(Cc1cccs1)CC2	-29.8%[88.5 µM]	?	-19.2%[70.6 µM]	89.1µM*	?
SMILES	GPT2 inh	FLuc inh	NPR1 antag	HEK cytotox	3T3 cytotox
COc1ccc(-c2cc(N3CCCC(NC(=O)Cc4ccc(OC)c(OC)c4)C3)n[nH]2)cc1 (centres undefined)	?	?	?	35.5µM*	?
O=C(NCc1ccccc1)c1cn(C2CN(C(=O)Nc3ccc4c(c3)OCCO4)C2)nn1	i	?	-11.6%	35.5µM*	?
Fc1ccc(-c2noc([C@@H]3Cc4nc[nH]c4CN3Cc3ccccc3)n2)cc1Cl	i	i	-26.4%[70.6 µM]	70.8µM*	70.8µM*
COc1cccc(NC(=O)Cn2c(=O)c(-c3noc(C)n3)c3n(c2=O)CCCC3)c1	i	i	-0.5%	-8.4%	-8.5%
CC(=O)N1CCN(C(=O)c2ccc3nnc(-c4cc[nH]c4)n3c2)CC1	-5.3%	.	.	3.5%	-0.2%
COc1cccc(Nc2cc(-c3cccs3)nc3c(C)noc23)c1	2.3%[88.5 µM]	i	-9.8%[70.6 µM]	100µM*	79.4µM*
CC(C)(C)c1ccc(-c2cc(C[C@H]3CNCC[C@H]3CC(=O)N3CCCCC3)no2)cc1	i	i	4.1%[70.6 µM]	?	35.5µM*
COCCS(=O)(=O)c1ncc(CN2CC[C@@H]3CCCC[C@H]3C2)n1Cc1ccccc1	4.7%	i	-3.8%	44.7µM*	?
CN(C(=O)Cc1ccc(F)cc1)C1CCCc2ccccc21 (centres undefined)	i	i	0.0%[70.6 µM]	100µM*	-24.4%[138 µM]
Cc1ccncc1-c1c(C)nn2c1N(Cc1ccc(C(=O)O)cc1)CCC2	i	i	-12.1%[70.6 µM]	?	?
O=C(Nc1cccc(C(F)(F)F)c1)c1nc2c(o1)CCN(Cc1nccs1)CC2	0.9%[88.5 µM]	15.8µM*	35.5µM*	?	?
CCc1cccc2c(C(CC(=O)NCCc3ccc(OC)c(OC)c3)c3cccc(F)c3)c[nH]c12 (centres undefined)	3.4%	i	-16.2%	28.2µM*	?
COc1cc(CN2CCCC3(Cc4ccccc4CNC3=O)C2)cc(OC)c1 (centres undefined)	i	.	.	?	-28.2%
O=C(NCCc1ccccc1)C1CCCN(Cc2cccc(-c3cccs3)c2)C1 (centres undefined)	i	.	.	?	?
c1ccc(-c2noc(-c3cncnc3N3CCN(c4ccccc4)CC3)n2)cc1	1.2%	?	-21.2%	44.7µM*	?
O=C(Cc1ccc(Cl)cc1)N1C[C@@H](CN2CCCCC2)[C@@H](CO)C1	-3.3%	i	15.0%	-7.5%	0.8%
COc1ccc(CN2CC(Oc3ccc(F)c(C)c3)C2)cc1	i	i	-4.7%[70.6 µM]	89.1µM*	?
COCCNc1ncc(-c2cccc(N)c2)c2c1OCC2	4.9%[88.5 µM]	25.1µM*	-16.8%[70.6 µM]	?	?
